# Results as given in PubChem BioAssay (Tox21).
# Values without a mark were called inactive. Results filed as inconclusive are left out. Entries that show only a call come without a potency. The source made the active and inactive calls. Unless noted, calls come from the whole dose curve; as a rule, active = well fitted curve in the direction sought with a large enough effect in the repeat runs; inconclusive = weak or mixed curves; inactive = no such curve, though single readings can be large; an effect the other way counts as inactive or inconclusive.
# Columns and labels:
# [1] = qHTS assay to identify small molecule antagonists of the androgen receptor (AR) signaling pathway using the MDA cell line in the presence of 0.5 nM R1881 - cell viability counter screen (AID 1259242); note: nearly all actives have a fitted effect of over 45% in size; note: potency is the fitted concentration of half-maximal effect
# Summary of the method: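 Cells seeded at 3,000/well and allowed 5 hr at 37C, 0% CO2 before compound transfer and R1881 (0.5 nM final) addition; 16 hr later, live-cell protease fluorescence indicated cytotoxicity.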
# [2] = target: Androgen receptor (Homo sapiens) (UniProt P10275); assay: qHTS assay to identify small molecule antagonists of the androgen receptor (AR) signaling pathway using the MDA cell line in the presence of 0.5 nM R1881 (AID 1259243); note: nearly all actives have a fitted effect of over 50% in size
# Summary of the method: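 Luminescence from an AR/GR-responsive MMTV-luciferase construct in MDA-kb2 breast carcinoma cells, read 30 min after ONE-Glo, following 16 hr co-treatment with compounds and 0.5 nM R1881.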
# [3] = qHTS assay to identify small molecule HDAC inhibitors (AID 1259364);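 note: wild-type HCT-116 cells with endogenous class I/II HDAC activity; top concentration of the series differs between compounds; nearly all actives have a fitted effect of over 45% in size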
# Summary of the method: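 HCT-116 wt cells, 1,500/well, overnight attach. Compounds (DMSO) 2 h, 37 °C. HDAC-Glo I/II, 30 min RT. Luminescence.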
# [4] = qHTS assay to identify small molecule HDAC inhibitors - cell viability counter screen (AID 1259365); note: series mostly up to about 92 µM; nearly all actives have a fitted effect of over 50% in size
# Summary of the method: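 Wild-type HCT-116 cells were seeded at 1,500 per well, incubated overnight at 37 C, then exposed to compounds in DMSO for 2hr. Viability was read by CellTiter-Glo luminescence after 30min at room temperature.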
# [5] = qHTS assay to identify small molecule agonists of the sonic hedgehog signaling (Shh) pathway - cell viability counter screen (AID 1259366); note: nearly all actives have a fitted effect of over 50% in size; note: potency is the fitted concentration of half-maximal effect
# Summary of the method: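 NIH/3T3-derived 3T3 Gli1-Luc cells (stable Gli1-responsive firefly luciferase reporter) were seeded, rested 4 hr at 37 C/5% CO2, then exposed to compounds in DMSO for 24 hr; viability was read by CellTiter-Fluor fluorescence in the same wells.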
# [6] = qHTS assay to identify small molecule antagonists of the sonic hedgehog signaling (Shh) pathway - cell viability counter screen (AID 1259367); note: nearly all actives have a fitted effect of over 55% in size; note: potency is the fitted concentration of half-maximal effect
# Summary of the method: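 Conditioned medium drove Shh signaling in 3T3 Gli1-Luc cells exposed to compounds at 37C and 5% CO2. Viability was determined from CellTiter-Fluor fluorescence, with reagent incubated 1 hr after 23 hr of treatment.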
# [7] = qHTS assay to identify small molecule antagonists of the sonic hedgehog signaling (Shh) pathway (AID 1259369; calls by dose curve; note: nearly all actives have a fitted effect of over 45% in size; note: potency is the fitted concentration of half-maximal effect)
# Summary of the method: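 Read-out is luminescence from a firefly luciferase gene controlled by the Gli1 response element, in 3T3Gli1-Luc cells pre-incubated 4hr then exposed to compounds and conditioned medium for 24hr.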
# [8] = target: Estrogen receptor beta (Homo sapiens) (UniProt Q92731); assay: qHTS assay to identify small molecule agonists of the estrogen receptor beta (ER-beta) signaling pathway (AID 1259377; active = well fitted activation curve with a large enough effect in the signal ratio in the repeat runs, not every such curve was filed as active; the % refers to the signal ratio)
# Summary of the method: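 ER-beta-UAS-bla HEK293T (GripTite) cells carrying a UAS-driven beta-lactamase reporter, in medium with 2% charcoal-stripped FBS, were exposed to compounds for 16 hr at 37C; LiveBLAzer B/G FRET substrate was then added and fluorescence read after 2 hours at room temperature.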
# [9] = qHTS assay to identify small molecule agonists of the androgen receptor (AR) signaling pathway in the presence of an antagonist - cell viability counter screen (AID 1259379); note: nearly all actives have a fitted effect of over 25% in size; note: potency is the fitted concentration of half-maximal effect
# Summary of the method: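 Each compound was tested at 15 concentrations on MDA-kb2 cells in the presence of 3.0uM nilutamide. Viability was measured by CellTiter-Fluor fluorescence after a 16 hr incubation at 37C in a CO2-free atmosphere.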
# [10] = qHTS assay to identify small molecule agonists of the estrogen receptor beta (ER-beta) signaling pathway - cell viability counter screen (AID 1259380); note: nearly all actives have a fitted effect of over 30% in size; note: potency is the fitted concentration of half-maximal effect
# Summary of the method: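 Compounds dissolved in DMSO were pin-transferred onto ER-beta-UAS-bla HEK293T cells that had settled 6 hr, and exposure ran 16 hr at 37C. Following the reporter read, CellTiter-Glo luminescence after 30 min at room temperature indicated cytotoxicity.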
# [11] = target: Androgen receptor (Homo sapiens) (UniProt P10275); assay: qHTS assay to identify small molecule agonists of the androgen receptor (AR) signaling pathway in the presence of an antagonist (AID 1259381; calls by dose curve; note: nearly all actives have a fitted effect of over 15% in size)
# Summary of the method: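 Plated MDA-kb2 cells (3,000/well) were pre-incubated 5hr, given nilutamide (3.0uM final) or buffer, then dosed with compounds in DMSO at 15 concentrations. Luciferase activity was quantified by luminescence after 16hr at 37C.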
# [12] = target: Estrogen receptor (Homo sapiens) (UniProt P03372); assay: qHTS assay to identify small molecule agonists of the estrogen receptor alpha (ER-alpha) signaling pathway in the presence of an antagonist (AID 1259383; calls by dose curve; note: top concentration of the series differs between compounds; nearly all actives have a fitted effect of over 15% in size)
# Summary of the method: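 Luminescent ERE-luciferase reporter, VM7Luc4E2 cells (endogenous ER-alpha); 10.0nM ICI-182,780 final; 15-point compound titration; 22hr at 37C; ONE-Glo, 30min RT.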
# [13] = qHTS assay to identify small molecule agonists or antagonists of the thyroid stimulating hormone receptor (TSHR) signaling pathway - wild type cell line counter screen (AID 1259384; calls by dose curve)
# Summary of the method: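 Wild-type HEK293 cells were plated 18 h at 37 C/5% CO2, pin-dosed with compound plus Ro20-1724 medium, held 30 min at room temperature, then given cAMP-d2 and anti-cAMP-cryptate; fluorescence was read after 1 h. Fifteen concentrations, triplicate.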
# [14] = target: Estrogen receptor (Homo sapiens) (UniProt P03372); assay: qHTS assay to identify small molecule antagonists of the estrogen receptor alpha (ER-alpha) signaling pathway using the BG1 cell line in the presence of 0.1 nM 17-beta-estradiol (AID 1259244); note: nearly all actives have a fitted effect of over 50% in size; note: potency is the fitted concentration of half-maximal effect
# Summary of the method: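 Luciferase signal from VM7Luc4E2 ERE-reporter cells, co-dosed with test compound and 0.1 nM final 17beta-estradiol for 22 h, read with ONE-Glo.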
# [15] = qHTS assay to identify small molecule agonists of the sonic hedgehog signaling (Shh) pathway (AID 1259368; calls by dose curve; note: series mostly up to about 92 µM; nearly all actives have a fitted effect of over 15% in size)
# Summary of the method: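 Following a 24 hr incubation with DMSO-dissolved compounds at 37 C, 5% CO2, Gli1-Luc NIH/3T3-derived cells received luciferase reagent for 30 min at room temperature prior to luminescence measurement.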
# [16] = target: Estrogen receptor beta (Homo sapiens) (UniProt Q92731); assay: qHTS assay to identify small molecule antagonists of the estrogen receptor beta (ER-beta) signaling pathway (AID 1259378; active = well fitted inhibition curve with a large enough effect in the signal ratio in the repeat runs, not every such curve was filed as active; the % refers to the signal ratio; note: potency is the fitted concentration of half-maximal effect)
# Summary of the method: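 ER-beta-UAS-bla HEK293T (GripTite) cells in 2% charcoal-stripped FBS medium were preincubated 6 hr at 37C, dosed with compound, then stimulated with 1 nM E2 (final) for 16 hr; beta-lactamase reporter read by B/G FRET fluorescence after 2 hr substrate loading.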
# [17] = qHTS assay to identify small molecule antagonists of the estrogen receptor beta (ER-beta) signaling pathway - cell viability counter screen (AID 1259382); note: nearly all actives have a fitted effect of over 55% in size; note: potency is the fitted concentration of half-maximal effect
# Summary of the method: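 CellTiter-Glo ATP luminescence measured after the LiveBLAzer read in the same wells; ER-beta-UAS-bla HEK293T cells, 16 hr compound treatment with 1nM 17-beta-estradiol agonist at 37C, 5% CO2.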
# [18] = target: Thyrotropin receptor (Homo sapiens) (UniProt P16473); assay: qHTS assay to identify small molecule antagonists of the thyroid stimulating hormone receptor (TSHR) signaling pathway (AID 1259385; calls by dose curve; note: nearly all actives have a fitted effect of over 20% in size)
# Summary of the method: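 TSHR-HEK293 cells were plated and held 18 h at 37C/5% CO2, then given compound plus Ro20-1724 and stimulated with TSH at 1.5 ng/mL final. After 30 min at room temperature, cAMP was detected with cAMP-d2/anti-cAMP-cryptate (1 h) by fluorescence.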
# [19] = qHTS assay to identify small molecule agonists of the estrogen receptor alpha (ER-alpha) signaling pathway in the presence of an antagonist - cell viability counter screen (AID 1259386);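 note: cells exposed to compounds for 22 h at 37 °C before the viability read; nearly all actives have a fitted effect of over 30% in size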; note: potency is the fitted concentration of half-maximal effect
# Summary of the method: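 Using estrogen-depleted VM7Luc4E2 cells, the 15-concentration compound series was applied together with 10.0nM ICI-182,780 and incubated 22hr at 37C/5% CO2. Cell viability was then scored by CellTiter-Fluor.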
# Chain of Estrogen receptor beta (Homo sapiens) (Q92731 whole entry, looked up): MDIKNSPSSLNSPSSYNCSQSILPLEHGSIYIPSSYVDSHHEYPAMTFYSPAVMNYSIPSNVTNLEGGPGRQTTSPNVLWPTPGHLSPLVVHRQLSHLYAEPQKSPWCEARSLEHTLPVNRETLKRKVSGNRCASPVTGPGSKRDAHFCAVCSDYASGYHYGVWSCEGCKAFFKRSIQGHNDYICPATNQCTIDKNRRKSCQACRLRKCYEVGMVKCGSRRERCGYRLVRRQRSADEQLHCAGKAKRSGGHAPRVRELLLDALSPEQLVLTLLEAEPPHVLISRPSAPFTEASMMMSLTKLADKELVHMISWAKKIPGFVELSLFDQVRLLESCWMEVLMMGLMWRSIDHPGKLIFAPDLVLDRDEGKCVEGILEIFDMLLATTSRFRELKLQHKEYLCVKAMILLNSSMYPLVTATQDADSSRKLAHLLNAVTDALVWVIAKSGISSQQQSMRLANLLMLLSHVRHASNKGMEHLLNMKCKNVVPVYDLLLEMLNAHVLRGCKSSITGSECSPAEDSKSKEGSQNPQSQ
# Chain of Estrogen receptor (Homo sapiens) (P03372 whole entry, looked up): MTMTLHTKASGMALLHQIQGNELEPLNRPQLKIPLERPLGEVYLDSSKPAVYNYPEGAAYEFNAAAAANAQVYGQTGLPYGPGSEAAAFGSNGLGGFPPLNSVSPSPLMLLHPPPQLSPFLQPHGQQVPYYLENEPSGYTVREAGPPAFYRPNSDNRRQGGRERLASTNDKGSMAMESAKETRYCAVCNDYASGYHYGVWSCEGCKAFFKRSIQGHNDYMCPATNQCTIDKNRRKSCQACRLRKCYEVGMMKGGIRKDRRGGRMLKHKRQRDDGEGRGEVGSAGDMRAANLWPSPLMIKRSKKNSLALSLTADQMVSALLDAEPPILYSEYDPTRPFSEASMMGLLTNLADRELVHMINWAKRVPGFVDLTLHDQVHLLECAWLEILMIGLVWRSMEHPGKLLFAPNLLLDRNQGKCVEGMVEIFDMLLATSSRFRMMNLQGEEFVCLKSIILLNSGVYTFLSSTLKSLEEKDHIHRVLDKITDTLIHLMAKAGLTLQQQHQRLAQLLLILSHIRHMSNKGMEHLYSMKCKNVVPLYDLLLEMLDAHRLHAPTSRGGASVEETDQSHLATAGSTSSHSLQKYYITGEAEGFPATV
# Chain of Androgen receptor (Homo sapiens) (P10275 whole entry, looked up): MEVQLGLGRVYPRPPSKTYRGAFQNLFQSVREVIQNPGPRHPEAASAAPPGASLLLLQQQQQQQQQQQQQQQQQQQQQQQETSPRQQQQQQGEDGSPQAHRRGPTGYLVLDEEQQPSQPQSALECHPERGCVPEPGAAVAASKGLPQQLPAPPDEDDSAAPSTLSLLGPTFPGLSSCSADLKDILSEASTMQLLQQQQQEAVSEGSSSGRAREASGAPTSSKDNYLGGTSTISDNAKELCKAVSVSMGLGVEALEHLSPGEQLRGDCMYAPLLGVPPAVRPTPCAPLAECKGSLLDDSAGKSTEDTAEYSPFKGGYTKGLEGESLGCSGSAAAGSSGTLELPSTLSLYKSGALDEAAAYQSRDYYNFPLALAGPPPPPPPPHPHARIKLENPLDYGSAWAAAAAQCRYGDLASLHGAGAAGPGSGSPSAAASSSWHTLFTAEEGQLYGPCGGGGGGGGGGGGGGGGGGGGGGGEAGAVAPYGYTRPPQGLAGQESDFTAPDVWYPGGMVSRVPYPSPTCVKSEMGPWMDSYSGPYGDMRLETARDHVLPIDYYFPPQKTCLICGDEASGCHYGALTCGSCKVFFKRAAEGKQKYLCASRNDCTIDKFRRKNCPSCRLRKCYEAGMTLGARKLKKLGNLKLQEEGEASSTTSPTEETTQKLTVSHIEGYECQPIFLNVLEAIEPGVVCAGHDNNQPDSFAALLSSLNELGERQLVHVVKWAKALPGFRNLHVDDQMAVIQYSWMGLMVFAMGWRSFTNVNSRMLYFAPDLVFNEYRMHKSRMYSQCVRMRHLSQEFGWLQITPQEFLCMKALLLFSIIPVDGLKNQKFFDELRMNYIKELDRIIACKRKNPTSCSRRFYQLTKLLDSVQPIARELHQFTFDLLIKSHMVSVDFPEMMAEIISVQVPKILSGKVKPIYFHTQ
# Chain of Thyrotropin receptor (Homo sapiens) (P16473 whole entry, looked up): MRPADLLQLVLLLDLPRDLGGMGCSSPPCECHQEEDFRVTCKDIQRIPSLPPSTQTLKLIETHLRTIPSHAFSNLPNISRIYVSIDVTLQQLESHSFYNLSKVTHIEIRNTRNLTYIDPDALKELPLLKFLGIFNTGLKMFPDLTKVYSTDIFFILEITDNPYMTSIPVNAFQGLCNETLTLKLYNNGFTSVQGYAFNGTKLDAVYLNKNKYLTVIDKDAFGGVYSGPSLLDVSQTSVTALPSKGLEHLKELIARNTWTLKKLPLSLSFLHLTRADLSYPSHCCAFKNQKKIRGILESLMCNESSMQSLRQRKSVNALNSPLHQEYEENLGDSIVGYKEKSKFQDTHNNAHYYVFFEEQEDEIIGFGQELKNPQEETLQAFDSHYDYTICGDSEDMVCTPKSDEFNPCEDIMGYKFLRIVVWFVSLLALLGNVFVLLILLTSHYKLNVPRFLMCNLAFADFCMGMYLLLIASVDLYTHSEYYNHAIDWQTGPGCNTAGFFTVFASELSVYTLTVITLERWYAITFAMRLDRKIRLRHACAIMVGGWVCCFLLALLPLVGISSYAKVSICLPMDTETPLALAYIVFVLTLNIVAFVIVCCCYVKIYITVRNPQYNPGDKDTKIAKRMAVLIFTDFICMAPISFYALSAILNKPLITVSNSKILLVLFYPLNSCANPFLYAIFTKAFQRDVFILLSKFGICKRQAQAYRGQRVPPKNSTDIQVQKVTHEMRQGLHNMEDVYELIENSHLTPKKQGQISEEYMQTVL
Compound,Potency [1],Potency [2],Potency [3],Potency [4],Potency [5],Potency [6],Potency [7],Potency [8],Potency [9],Potency [10],Potency [11],Potency [12],outcome [13],Potency [14],Potency [15],Potency [16],Potency [17],Potency [18],Potency [19]
CN(C)CCOC(c1ccccc1)c1ccccc1 (tested in a mixture with another compound),inactive,inactive,inactive,inactive,inactive,61.6 µM (active),24.5 µM (active),inactive,inactive,69.1 µM (active),inactive,inactive,inactive,–,–,–,–,–,–
Cc1cncc(C)c1,inactive,–,inactive,inactive,inactive,inactive,inactive,inactive,inactive,inactive,–,inactive,inactive,inactive,inactive,inactive,inactive,inactive,inactive
C=CC(=O)OCCC#N,inactive,inactive,inactive,inactive,inactive,inactive,inactive,–,inactive,–,–,–,inactive,–,inactive,inactive,inactive,inactive,inactive
Cc1oc(-c2ccccc2)nc1CCOc1ccc(C[C@H](Nc2ccccc2C(=O)c2ccccc2)C(=O)O)cc1,inactive,inactive,–,–,43.3 µM (active),48.6 µM (active),–,–,54.5 µM (active),27.3 µM (active),inactive,inactive,inactive,inactive,inactive,27.3 µM (active),24.3 µM (active),inactive,48.6 µM (active)
C/C=C/C(=O)C1=C(C)CCCC1(C)C,–,–,–,–,–,–,–,–,–,–,inactive,–,–,–,–,–,–,–,–
CNC(=O)c1cc(Oc2ccc(NC(=O)Nc3ccc(Cl)c(C(F)(F)F)c3)cc2)ccn1,26.6 µM (active),–,inactive,inactive,–,–,26.6 µM (active),–,29.8 µM (active),29.8 µM (active),–,inactive,inactive,26.6 µM (active),inactive,9.44 µM (active),–,–,–
CC(C)c1ccccc1N,inactive,–,inactive,–,inactive,inactive,inactive,–,inactive,inactive,–,inactive,inactive,inactive,inactive,–,inactive,inactive,inactive
CN(C)CCN1CCOCC1,inactive,–,inactive,–,inactive,inactive,inactive,inactive,inactive,inactive,–,inactive,inactive,inactive,inactive,inactive,inactive,inactive,inactive
Cc1ccc(CCn2c3c(c4cc(Cl)ccc42)CN(C)CC3)cn1,inactive,–,inactive,inactive,–,–,–,–,inactive,26.6 µM (active),inactive,inactive,inactive,inactive,–,–,26.6 µM (active),inactive,inactive
CCCCOC(=O)C(C)CC (stereo not given),inactive,–,inactive,inactive,inactive,inactive,–,–,inactive,inactive,–,inactive,inactive,inactive,–,inactive,inactive,inactive,inactive
Clc1nc2ccccc2s1,inactive,–,inactive,inactive,inactive,inactive,–,–,inactive,inactive,–,inactive,inactive,inactive,inactive,–,inactive,inactive,inactive
CC[N+](CC)(CC)Cc1ccccc1,inactive,–,inactive,–,inactive,inactive,inactive,–,inactive,inactive,–,inactive,–,inactive,inactive,inactive,inactive,–,inactive
NCCCCCCNCCCCCCN,inactive,–,inactive,inactive,–,–,–,–,inactive,inactive,–,inactive,–,inactive,inactive,–,inactive,–,inactive
O=C1OC(=O)c2cccc3cccc1c23,inactive,–,inactive,inactive,inactive,inactive,inactive,inactive,inactive,inactive,–,inactive,inactive,inactive,–,–,inactive,inactive,inactive
CCC(C)C(=O)OC (stereo not given),inactive,–,inactive,inactive,inactive,inactive,–,–,inactive,inactive,–,inactive,inactive,inactive,inactive,–,inactive,inactive,inactive
CC(=O)Oc1ccc(C2(c3ccc(OC(C)=O)cc3)C(=O)Nc3ccccc32)cc1,inactive,–,inactive,inactive,–,inactive,–,inactive,–,inactive,–,inactive,inactive,0.168 µM (active),inactive,–,inactive,–,0.668 µM (active)
COC(=O)CC#N,inactive,–,inactive,inactive,inactive,inactive,inactive,–,inactive,inactive,–,inactive,inactive,inactive,–,inactive,inactive,inactive,inactive
